Compound activity: PubChem, National Center for Advancing Translational Sciences (NCATS)
Hits are enriched below; roughly 5.8% of the tested compounds scored in any of these assays.
TRPV1 potentiator – potentiators of human vanilloid receptor 1 (TRPV1) | 0.02% of 320,000 active | TRPV1-expressing cells, Fluo-8 calcium influx, capsaicin EC20 potentiation | Q8NER1 | potentiation, % at 8.33 µM; in the data active = potentiation above about 80%; inconclusive = between about 30% and that limit; also: 0% is about no effect
Target sequence (Q8NER1 whole entry, looked up): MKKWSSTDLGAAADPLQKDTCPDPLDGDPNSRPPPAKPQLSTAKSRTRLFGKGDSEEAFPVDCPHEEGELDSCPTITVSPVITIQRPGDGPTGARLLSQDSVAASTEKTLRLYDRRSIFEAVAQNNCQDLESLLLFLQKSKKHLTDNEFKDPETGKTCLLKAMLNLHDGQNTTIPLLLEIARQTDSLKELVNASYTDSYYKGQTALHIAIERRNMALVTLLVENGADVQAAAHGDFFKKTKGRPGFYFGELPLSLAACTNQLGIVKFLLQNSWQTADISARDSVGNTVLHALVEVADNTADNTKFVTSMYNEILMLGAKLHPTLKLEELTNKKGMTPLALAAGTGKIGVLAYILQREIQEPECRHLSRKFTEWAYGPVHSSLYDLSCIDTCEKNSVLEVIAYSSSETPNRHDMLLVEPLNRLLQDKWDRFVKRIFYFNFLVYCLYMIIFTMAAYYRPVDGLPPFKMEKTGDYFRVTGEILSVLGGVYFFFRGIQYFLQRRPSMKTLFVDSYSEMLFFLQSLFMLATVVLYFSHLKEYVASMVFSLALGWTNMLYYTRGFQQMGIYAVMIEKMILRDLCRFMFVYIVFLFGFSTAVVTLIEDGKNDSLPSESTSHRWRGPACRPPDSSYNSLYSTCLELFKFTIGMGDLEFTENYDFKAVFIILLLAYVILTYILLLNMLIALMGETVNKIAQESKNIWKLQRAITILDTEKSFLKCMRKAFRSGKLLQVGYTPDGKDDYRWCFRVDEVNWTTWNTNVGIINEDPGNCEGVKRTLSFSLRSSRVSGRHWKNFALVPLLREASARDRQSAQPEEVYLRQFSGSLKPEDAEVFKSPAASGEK
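TRPV1-expressing cells were cultured overnight at 35.5C and loaded with Fluo-8 calcium dye for 40 to 90 min at room temperature. After a 10 s baseline, compound was added and calcium influx was read kinetically for 3 min (ex 480/em 520 nm).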
Gal4-VP16 FLuc – Gal4-VP16 reporter inhibition counter-screen; AID 2546; 3.5% of 310,000 active; Potency, µM (highest dose often 53.6 µM), for inactives: at the highest dose activity, negative = inhibition, usual class: inhibitors; Drosophila S2 Gal4-VP16 UAS-luciferase, luminescence, 20 h;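 also: Gal4-VP16 expression switched on by copper sulfate through the metallothionein promoter; potency is read from the fitted curve at half-maximal effect; % is scaled to controls: 0 for no effect and ±100 for the full control effect; nearly all actives have a fitted effect of over 50% in size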
uPA generation – blocks generation of uPA at the cell surface; 0.31% of 330,000 active; Potency, µM (highest dose often 38.3 µM), without a hit: top-dose activity change, negative = inhibition, hits mostly inhibitors; cell surface uPA generation assay, qHTS; AID 540303; active = well fitted inhibition curve with a large enough effect; inconclusive = small, poorly fitted or top-dose-only effect; inactive = no such curve, though single readings can be large or run the other way; tested in mouse RAW 264.7 cells; also: potency is read from the fitted curve at half-maximal effect; % is scaled to controls: 0 for no effect and ±100 for the full control effect; nearly all actives have a fitted effect of over 55% in size
TRPV1 ag – agonists of human vanilloid receptor 1 (TRPV1) | Q8NER1 | 0.19% of 320,000 active | activation, % at 8.33 µM | TRPV1-expressing cells, Fluo-8 calcium influx, agonist mode; in the data active = activation above about 80%; inconclusive = between about 30% and that limit; also: 0% is about no effect
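Cells expressing TRPV1 were dye-loaded with Fluo-8 and read kinetically: 10 s baseline, 3 min after compound (agonist portion), then 2 min after EC20 capsaicin (allosteric enhancer portion). Calcium-bound dye fluorescence at 480/520 nm.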
RORgamma inh – blocks mouse ROR gamma transcriptional activity; P51450; Drosophila S2 Gal4-RORgamma UAS-luciferase reporter, 20 h; Potency, µM (titrated, usually from 53.6 µM), for inactives: top-dose activity change, negative = inhibition, usual class: inhibitors; 5.4% of 310,000 active; AID 2551; also: potency is read from the fitted curve at half-maximal effect; % is scaled to controls: 0 for no effect and ±100 for the full control effect; nearly all actives have a fitted effect of over 60% in size
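Stable Schneider cell line, Gal4 DNA-binding domain fused to ROR gamma, UAS-luciferase. Cmpd 1 hr RT → CuSO4 700 uM final → 20 hr RT → luciferase reagent 10 min → luminescence.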
Starred values were filed as active, the others as inactive; ? = inconclusive; . = no result given; [ ] = remark or other dose. Unless noted, calls follow the shape of the dose curve; as a rule, active = well fitted curve in the direction sought with a large enough effect; inconclusive = small, poorly fitted or top-dose-only effect, or another doubt; inactive = no such curve, though single readings can be large; an effect the other way counts as inactive or inconclusive.

SMILES	TRPV1 potentiator	Gal4-VP16 FLuc	uPA generation	TRPV1 ag	RORgamma inh
COc1ccc(NC(=S)N/N=C/c2cccn2Cc2ccc(F)cc2)cc1	-15.1	-11.7%	-2.3%	-4.2	18.5%
Cc1occc1C(=O)NNC(=O)COc1ccc(Br)cc1Br	3.0	1.6%	-1.6%	1.8	16.3%
Cn1c(=O)c(-c2cc(F)cc(F)c2)nc2cnc(Nc3ccccc3)nc21	.	?	.	.	10µM*
Cc1ccc(C(=O)NNC(=S)NC(=O)c2ccc(Cl)cc2Cl)cc1	-18.6	7.4%	-4.2%	20.9	-27.1%
Cc1ccc2nc(SCC3CCCCO3)[nH]c2c1 (configuration not stated)	-28.7	6.31µM*	-9.3%	?	5.62µM*
CCOc1ccc(Br)cc1C(=O)N/N=C/c1ccccn1	-2.9	2.1%	-3.6%	-3.9	11.2µM*
Oc1c(N=NC(=S)Nc2ccccc2F)c2ccccc2n1Cc1ccc(Cl)cc1	14.5	-14.0%	?	-2.7	3.98µM*
CN1CCN(S(=O)(=O)c2cccc(C(=O)Nc3ccc(Br)cc3Br)c2)CC1	.	.	-5.3%	.	.
COC(=O)C1CCN(C(=O)c2cc(-c3ccc(Cl)s3)nc3ccccc23)CC1	-6.2	.	1.78µM*	1.0	.
CCCCC(=O)Nc1nc2c(s1)COc1ccccc1-2	25.1	-12.8%	-1.6%	121.0*	?
NCCO/C=C/[C@H](N)C(=O)O	.	1.4%	.	.	14.5%[10 µM]
N#CCCn1c(=O)c(-c2ccccc2)nc2cnc(Oc3ccccc3)nc21	.	-6.1%	.	.	2.3%
C[C@@H]1CC[C@]2(C(=O)O)CC[C@]3(C)C(=CCC4[C@@]5(C)C[C@@H](O)[C@H](O)[C@@](C)(CO)C5CC[C@]43C)C2[C@H]1C (some centres not stated)	.	17.8µM*	.	.	-34.5%
C/C(N)=C(/C#N)C(=O)COC(=O)c1cc(-c2ccc(Br)cc2)nc2ccccc12	-4.7	?	0.4%	?	31.2%
O=C(NC(=S)N(CCO)Cc1ccccc1)c1ccc(S(=O)(=O)N2CCCC2)cc1	8.8	4.47µM*	-3.8%	-0.8	2.24µM*
C=CCNC(=S)Nc1ccc(OC(F)F)c(Cl)c1	-2.2	?	0.6%	7.0	?
Cc1cccc(NC(=O)CN2C(=O)N/C(=C/c3ccc(C)o3)C2=O)c1	0.9	17.8µM*	-4.7%	-3.9	?
COc1ccc(C(=O)N/N=C/c2ccccn2)cc1OC	0.7	?	-3.5%	-0.8	?
Cc1ccc(NC(=S)NC(=O)c2ccc(Br)o2)c(C)c1	-8.2	?	-2.7%	29.9	2.24µM*
CCN(C1CCCCC1)S(=O)(=O)c1ccc(S(=O)(=O)NCCc2ccncc2)cc1	-31.5	-8.0%	2.2%	?	?
COc1ccc(NC(=S)N2CCC(C(O)(c3ccccc3)c3ccccc3)CC2)cc1	-0.2	?	-8.8%	-3.1	?
C=CCNC(=S)Nc1ccc(Cl)cc1	-8.1	?	-1.4%	4.7	15.8µM*
C[C@H](NC(=O)[C@H](Cc1ccccc1)n1c(=O)[nH]c2ccccc2c1=O)C(=O)N1CCC(C(=O)O)CC1	-4.0	0.9%	4.47µM*	-3.2	-15.6%
CN(Cc1ccccc1)S(=O)(=O)c1ccc(NC(=S)NC(=O)C2CCCC2)cc1	-28.8	?	.	-5.0	5.01µM*
O=C(c1ccco1)N1CCC2(CCCN(c3ccncc3)C2)CC1	.	2.3%	.	.	-12.0%
SMILES	TRPV1 potentiator	Gal4-VP16 FLuc	uPA generation	TRPV1 ag	RORgamma inh
CS(=O)(=O)c1ccc(C(=O)OCC(=O)NC(=O)C2COc3ccccc3O2)cc1[N+](=O)[O-] (configuration not stated)	.	.	-9.4%	.	.
COc1cccc(C(=S)N2CCCC2)c1OC	-3.8	0.0794µM*	6.5%	5.6	?
COc1ccc(C(=O)NC(=O)Nc2cc(C)ccn2)cc1	-4.6	0.178µM*	?	0.4	0.0398µM*
COC(=O)NC(CC(C)=O)c1cccs1 (configuration not stated)	.	1.0%[10 µM]	.	.	-18.1%[10 µM]
Cc1cc(C(=O)NC2CCCc3c2cnn3-c2cccc(C)c2C)no1 (configuration not stated)	-15.4	?	?	8.8	?
NC(=O)NC(=O)COC(=O)CCCCCNS(=O)(=O)c1ccc2c(c1)OCCO2	1.9	-0.9%	-5.1%	0.5	31.7%
CN(C)C1=NC[C@H](Cc2ccccc2)N1CCCC1CCCCC1	8.7	.	?	-1.9	.
COc1ccc(N2CCN(C(=O)Cc3ccc(Br)cc3)CC2)cc1	-13.5	5.1%	4.1%	?	12.9%
COc1cc(OC)c2c(-c3cccc(-c4sccc4C(C)=O)c3)cc(=O)oc2c1	.	?	2.82µM*	.	-14.7%
CCC(=O)NC(c1ccccc1Cl)c1c(O)ccc2ccccc12 (configuration not stated)	-7.2	-7.6%	0.8%	4.4	0.5%
COc1ccc2ccccc2c1/C=N/N1C(=O)CSC1=S	1.4	?	5.8%	2.8	7.94µM*
COc1ccc(C(CCNCc2ccc(OC(C)C)cc2)C(C)C)cc1 (configuration not stated)	-7.8	?	-5.9%	11.8	12.6µM*
O=C(CCCN1C(=O)/C(=C/c2cccc(Br)c2)SC1=S)Nc1ccccn1	6.9	-2.2%[0.365 µM]	1.2%	-4.7	?
O=[N+]([O-])c1ccc(/C=N/n2c(COc3ccccc3)n[nH]c2=S)cc1	2.6	-26.1%	0.8%	10.5	7.08µM*
Cc1nc2cnc(N(C)C)nc2n(C[C@H]2CCCO2)c1=O	.	-4.7%	.	.	29.1%
N/C(=N\c1nc2ccccc2o1)NC(=O)c1ccccc1	-7.1	-25.3%	0.2%	?	7.08µM*
CC(C)(C)NC(=O)COC(=O)c1ccc(Cl)nc1	-0.3	0.5%	6.1%	1.9	0.9%
Cc1scc(C(=O)N/N=C/c2ccc(OCC(C)C)cc2)c1C	-3.6	?	-7.4%	27.5	11.2µM*
COCCCn1c(-c2ccc(Cl)cc2)n[nH]c1=S	6.5	12.6µM*	0.6%	-0.6	17.8µM*
Cc1n[nH]c(=S)n1-c1ccccc1	-1.6	-20.0%	5.6%	-2.8	?
O=C(Cn1cccn1)N1CCCC(Nc2ccc(F)c(F)c2)C1 (configuration not stated)	-17.9	-15.3%	11.1%	19.2	-22.8%
CCn1cc(C2=NC(C)(C)CO2)c2ccccc21	-1.2	?	.	3.0	20µM*
S=C(NCc1ccccc1)NCc1cccc(CNC(=S)NCc2ccccc2)c1	3.4	-0.6%	-18.6%	9.5	-9.5%[10 µM]
CCc1ccc(/C=C2\SC(=S)N(CCCC(=O)Nc3ccccn3)C2=O)cc1	3.6	1.41µM*	8.4%	5.2	0.282µM*
COc1ccc(-c2nc3c4ccccc4ccn3c2CN2CCCCC2)cc1	7.4	-13.2%	?	6.7	7.94µM*
CN(C)CCCN(C(=O)CCOc1ccccc1)c1nc2ccc(F)cc2s1	-15.5	7.94µM*	?	-0.7	10µM*
COC(=O)c1ccc(NC(=S)Nc2ccc(O)cc2)cc1	-3.2	2.7%	-24.2%	-3.2	-12.8%
